Screening results from PubChem.
CHO-K1 Ca antag: counter-screen for M1 antagonists: effect in parental CHO-K1 cells; AID 602250; inhibition, % at 3 µM; ATP-induced calcium, Fluo-8 fluorescence; hit rate 0.6% among 360,000;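 active means inhibition above a per-plate cutoff, the plate's mean sample inhibition plus 3 SD, cut at about 24% in these data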;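 further: 0% = DMSO plus EC80 ATP and 100% = DMSO alone without ATP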
CHRM1 PAM: potentiates human M1 receptor response to acetylcholine | P11229 | CHO-K1 hM1, Fluo-8 calcium fluorescence, ACh EC20; 0% = ACh EC20, 100% = maximal ACh | activation, % at 3 µM | hit rate 0.088% among 360,000; in the data active means activation above about 19%, passing the limit was not always enough
Target sequence (P11229 whole entry, looked up): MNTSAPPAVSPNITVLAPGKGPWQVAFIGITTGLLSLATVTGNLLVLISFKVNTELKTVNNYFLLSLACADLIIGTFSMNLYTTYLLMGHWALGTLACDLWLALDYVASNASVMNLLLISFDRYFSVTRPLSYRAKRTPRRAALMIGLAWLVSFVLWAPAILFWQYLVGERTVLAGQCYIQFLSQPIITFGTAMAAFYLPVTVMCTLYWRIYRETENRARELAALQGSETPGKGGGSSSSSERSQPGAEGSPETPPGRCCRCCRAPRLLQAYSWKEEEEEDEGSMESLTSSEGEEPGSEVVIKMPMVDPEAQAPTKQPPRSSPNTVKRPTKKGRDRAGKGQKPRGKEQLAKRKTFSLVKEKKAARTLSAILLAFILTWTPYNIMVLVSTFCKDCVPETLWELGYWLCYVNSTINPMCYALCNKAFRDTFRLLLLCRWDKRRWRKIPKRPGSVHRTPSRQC
CHRM1 antagonist: blocks human M1 muscarinic receptor | inhibition, % at 3 µM | P11229 | CHO-K1 hM1, Fluo-8 calcium fluorescence, ACh EC80 antagonist | hit rate 1.3% among 360,000 | AID 588852;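 active means percent inhibition above its own plate's cutoff, namely the mean of that plate's compound wells plus 3 SD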;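 further: peak over basal fluorescence ratio during 140 s after agonist addition; 0% = ACh EC80 plus DMSO and 100% = DMSO alone without agonist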
M1 PAM parental: counter-screen for M1 PAMs: effect in parental CHO-K1 cells. ATP EC20, Fluo-8 calcium fluorescence; 0% at ATP EC20, 100% at ATP max. activation, % at 3 µM. hit rate 0.02% among 360,000. AID 602247;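 active means activation above the run cutoff, the mean activation of all test compounds plus 3 SD, cut at about 40% in these data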;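 further: peak over basal fluorescence ratio in a 140 s read after ATP addition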
CHO-K1 Ca ag: M1 agonist counterscreen hit in parental CHO-K1 cells | hit rate 0.48% among 360,000 | Fluo-8 calcium fluorescence; scaled to maximal ATP response, vehicle zero | activation, % at 3 µM; in the data active means activation above about 15%;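 further: untransfected CHO-K1 host cells lacking M1 receptor as counterscreen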
M1 ag: human M1 muscarinic receptor agonism | CHO-K1 hM1, Fluo-8 calcium fluorescence, agonist mode; 0% DMSO, 100% acetylcholine EC100 | activation, % at 3 µM | hit rate 0.33% among 360,000 | AID 588814;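 active means activation above the run's mean compound activation plus 3 SD, cut at about 16% in these data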;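 further: peak over basal fluorescence ratio within a 140 s kinetic read after compound addition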
* = called active by the depositor; . = not tested or not shown. Most compounds without a hit are left out; they make up all but 2.4% or so of the library.

SMILES	CHO-K1 Ca antag	CHRM1 PAM	CHRM1 antagonist	M1 PAM parental	CHO-K1 Ca ag	M1 ag
O=C(CSc1ccc(Cl)cc1)N1N=CCC1c1ccccc1 (stereo not given)	-7	-7	1	12	2	-6
COc1cccc(CNc2ccc(F)c([N+](=O)[O-])c2)c1O	13	-15	90*	-16	3	3
Cn1c(=O)n(-c2cccc(Cl)c2)c(=O)c2c3c(sc21)COC(C)(C)C3	30*	11	-7	-7	-1	1
CC(C)c1nnc(NC(=O)CCC(=O)NC2CCCc3ccccc32)s1 (stereo not given)	-7	4	-8	18	2	-4
Cc1ccc(CCNC(=O)C2CCN(S(=O)(=O)c3c(C)nn(C)c3C)CC2)cc1	-19	9	-10	18	1	-5
OCC1(Cc2ccccc2F)CCCN(CCc2ccccc2)C1 (stereo not given)	-2	-25	31*	-9	0	-10
O=C(Nc1ccc(Cl)cc1)N1CCC(c2nc(-c3cccs3)no2)CC1	-6	-14	13	3	6	-9
CCCC(C)C(=O)OCC(=O)NCc1ccc(OC)c(OC)c1 (stereo not given)	-2	4	-4	0	1	-3
Cc1cc(C(=O)CN2C(=O)NC(C)(c3ccc(F)c(F)c3)C2=O)c(C)n1C1CC1 (stereo not given)	-2	5	-7	21	12	22*
S=C(Nc1ccc(Cl)c(Cl)c1)NC1CCCCC1	13	-29	44*	2	23*	-4
CC(=O)c1ccc(NC(=O)CN2C(=O)COc3ccc(S(=O)(=O)N4CCCC4)cc32)cc1	-13	-4	-2	-13	0	-8
C=CCNC(=O)CN1C(=O)NC(C)(c2ccc(OC)cc2)C1=O (stereo not given)	-3	-1	-2	-14	1	0
CCOC(=O)c1[nH]c(CN2CCN(c3ccc(OC)cc3)CC2)c(C(=O)OCC)c1C	-17	-1	3	5	10	16*
COc1ccc(CCC(=O)NCCS(=O)(=O)N2CCN(c3ccccc3)CC2)cc1	-4	16	-3	1	9	4
CCC(C)N(C(=O)CSc1nc(C)nc2ccccc12)C1CCS(=O)(=O)C1 (stereo not given)	-13	4	-2	14	0	-5
O=C(c1n[nH]c2ccccc12)N1CCN(S(=O)(=O)c2ccccc2)CC1	-8	7	-10	8	5	-2
Nc1ccc(NC(=O)c2ccccc2)c2c1C(=O)c1ccccc1C2=O	26*	-2	9	-10	0	-4
O=C(Nc1ccc(OC(F)(F)F)cc1)N1CCN(c2ccnc3cc(Cl)ccc23)CC1	27*	-9	18	-21	5	-2
CCN1CCN(c2ncnc3c2sc(=S)n3-c2ccccc2)CC1	2	2	-6	8	2	-10
CN(Cc1ccccc1)S(=O)(=O)c1ccc(Cl)c(C(=O)O)c1	-8	5	-5	17	1	-2
Cc1ccc(S(=O)(=O)CCC(=O)OCC(=O)c2c(N)n(CC(C)C)c(=O)n(C)c2=O)cc1	4	-12	23	-6	18*	2
Cc1nc(CSc2ccccc2)cc(=O)[nH]1	-6	7	-3	6	0	-3
Cc1ccc(NS(=O)(=O)c2ccc(C(=O)N3CC(C)CC(C)C3)cc2)cc1 (stereo not given)	36*	-17	53*	-6	53*	60*
O=C(COc1ccccc1Br)Nc1ccc(S(=O)(=O)N2CCCC2)cc1	-13	-29	42*	4	6	-4
CCOc1cc(N2CCOCC2)c(OCC)cc1NS(=O)(=O)c1ccc2c(c1)CC(=O)N2	-3	6	-14	1	0	-2
SMILES	CHO-K1 Ca antag	CHRM1 PAM	CHRM1 antagonist	M1 PAM parental	CHO-K1 Ca ag	M1 ag
N#Cc1c(SCC(N)=O)nc(-c2ccccc2)c2c1CCCC2	-11	5	-2	21	0	-4
CCOC(=O)Cc1nnc(NC(=O)CSc2ccc(C)cc2)s1	-18	10	-8	28	4	19*
Cc1cccc(NC(c2ccc(O)cc2)c2ccc3ccc(C)nc3c2O)n1 (stereo not given)	25*	5	-5	-8	0	-3
Cc1ccc(COc2ccc(CNCCCN3CCCCCC3=O)cc2)cc1	-14	-33	46*	11	5	-10
COc1cc(C)ccc1S(=O)(=O)NC(=O)C1(C)CCN1C(=O)c1ccc(C2CCCCC2)cc1 (stereo not given)	27*	13	-23	-14	0	-5
CC(C)c1ccc([C@@H]2O[C@H](C)CC3=C2C(=O)OC(C)(C)O3)cc1	-10	.	.	23	0	.
C[C@H](CO)N1C[C@H](C)[C@@H](CN(C)Cc2ccc(C(=O)O)cc2)Oc2ccc(NS(=O)(=O)c3cn(C)cn3)cc2C1=O	-9	16	-25	6	0	-1
CC1CCN(CCCCOc2ccc(C(=O)c3ccccc3)cc2)CC1	-5	-24	55*	11	1	-3
COC(=O)C1=NN(c2ccc(Cl)cc2)C2C(=O)N(c3ccccc3OC)C(=O)C12 (stereo not given)	4	-1	-9	-8	1	-7
Cc1ccc(C(C)C)cc1OCCCCN1CCCC1	-13	-19	23	10	1	-10
CCCNC(=O)COC(=O)CCC(=O)c1ccc(F)cc1	1	-5	9	-1	0	-1
C=CCOc1ccc(/C=C/C(=O)OCC(=O)N(C)CC(=O)Nc2ccccc2Cl)cc1	24*	-5	13	-14	2	-2
COc1ccc(C(=O)NCC(=O)N2CCN(c3ccccc3)CC2)cc1	-17	12	-15	11	1	0
C/C=C(/C)C(=O)OC1CC(C)(C)C[C@H]2C3=CC[C@@H]4[C@@]5(C)CCC(O[C@@H]6O[C@@H](C(=O)O)[C@@H](O)C(O[C@@H]7OC[C@H](O)[C@@H](O)[C@@H]7O[C@@H]7OC(CO)C(O)[C@@H](O)[C@@H]7O)C6O[C@@H]6OC(CO)C(O)C(O)C6O)[C@@](C)(CO)[C@@H]5CC[C@]4(C)[C@]3(C)CC(O)[C@@]12CO (stereo not given in full)	49*	-36	73*	-22	67*	62*
CCOC(=O)C1=NOC2C3CC(C12)C1C(=O)N(CCc2ccc(OC)c(OC)c2)C(=O)C31 (stereo not given)	-9	6	-13	15	1	-1
COc1ccc(S(=O)(=O)Nc2ccc(C(N)=O)cc2)cc1C(=O)N1CCCCCC1	-2	7	-1	7	1	-3
CC(C)N(C)C(=O)c1ccc(OC2CCN(CCc3ccccc3)CC2)cc1	-9	-1	-10	15	3	-5
COc1ccc2c(COC(=O)c3cccc(S(=O)(=O)NCC(C)C)c3)cc(=O)oc2c1	20	-24	38*	-12	17*	-2
